High-throughput results as filed in PubChem.
This is a sample that favours compounds with a hit; in the whole collection about 2.7% have one here.
GSIS activator: GLuc luminescence reporter in INS-1E cells, primary screen for activators of glucose-dependent secretion of insulin; activation, % at 16.6 µM; hit rate 0.61% among 370,000; INS-1E GLuc reporter insulin secretion, 2-3 h; AID 743287, 2014;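 active = lowest replicate activation of at least 40%, so every replicate reaches that level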;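 note: 0% = median of neutral control wells and 100% = median of IBMX positive control wells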
Env fusion inh: inhibitors of HIV-1 Env-driven cell-cell fusion, primary screen, HeLa-JRFL effector, CEM21 target cells, luciferase; inhibition, % at 12.3 µM; hit rate 1.1% among 360,000;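 active = mean replicate inhibition score of at least 50 and every replicate individually at or above 50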;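 note: 0% = plate neutral controls and 100% = maraviroc near 300 nM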
PAX8 inh HTS: inhibitors of PAX8-driven TPO luciferase reporter, primary screen, RMG-I cells, single concentration | SteadyGlo, 24 h | AID 652154, 2013 | hit rate 1.2% among 360,000 | inhibition, % at 12.6 µM;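 active = mean replicate inhibition at least 60% with every replicate also reaching 60%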;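 note: luciferase light reporting Pax8 driven TPO promoter activity; plate controls were median of neutral control wells for no effect and mitoxantrone controls for full effect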
CFTR F508del cor: F508del CFTR correction, initial screen, CFBE line, single point | hit rate 0.36% among 350,000 | CFBE cells, YFP halide quenching; stimulated with forskolin plus potentiator P3; % fluorescence drop versus neutral controls | activity (quench increase), % at 7.58 µM;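 active = mean added fluorescence quench of at least 8% versus neutral control, with both replicates also reaching 8%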;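 note: cells transiently co-express mutant CFTR-F508del with the halide-sensitive YFP; corrector assay measuring rescue of mutant channel to the surface after 24 h compound exposure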
EWS-Fli inh: EWS/Fli-driven NR0B1 reporter inhibitors, primary screen, A673 cells, NR0B1 luciferase, luminescence, MLPCN library | viability-normalised | inhibition, % at 12.6 µM | hit rate 0.67% among 350,000 | AID 651661, 2012;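 active = mean inhibition of at least 50% after viability correction, with every replicate also passing that limit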;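 note: firefly luciferase signal divided by Alamar Blue viability fluorescence both relative to DMSO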
PGC1a acetyl inh: inhibitors of PGC1a acetylation signal, primary screen, cell-based, U2OS, AlphaScreen, inhibitor mode; AlphaScreen anti-acetyl-lysine; with virally co-expressed GCN5 acetyltransferase; inhibition, % at 15.6 µM; hit rate 0.17% among 350,000; AID 651687, 2012;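 active = every replicate shows inhibition of at least 40%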;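 note: 0% = neutral control wells and 100% = positive control wells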
Starred values were filed as active, the others as inactive; [ ] = remark or other dose.

For COc1cc(C=C2CCCC(=Cc3ccc(OCC4CO4)c(OC)c3)C2=O)ccc1OCC1CO1 (configuration not stated) the results were GSIS activator -22, Env fusion inh -55, PAX8 inh HTS 30, CFTR F508del cor -5 and EWS-Fli inh 68*.
Screening CCc1c(C(=O)NC2CCCCC2)[nH]c(C)c1C(C)=O returned Env fusion inh -75 and PGC1a acetyl inh 93*.
`COc1ccc(S(=O)(=O)N(C)C[C@@H]2Oc3ccc(NS(=O)(=O)c4ccc(C)cc4)cc3C(=O)N([C@H](C)CO)C[C@H]2C)cc1` gave GSIS activator 7, PAX8 inh HTS -2, CFTR F508del cor -3, EWS-Fli inh -7 and PGC1a acetyl inh 5.
For C[C@H](O)C#Cc1ccc2c(c1)O[C@@H](CN(C)C(=O)C1CCCCC1)[C@H](C)CN([C@H](C)CO)S2(=O)=O the results were GSIS activator 14, Env fusion inh -20[16.7 µM], CFTR F508del cor 0, EWS-Fli inh 1 and PGC1a acetyl inh 0.
`C[C@@H](NC(=O)C[C@H]1C[C@@H]2c3cc(NS(=O)(=O)c4ccc(F)cc4)ccc3O[C@@H]2[C@H](CO)O1)c1ccccc1` gave GSIS activator -12, Env fusion inh 86*[16.7 µM], PAX8 inh HTS 21, CFTR F508del cor 0, EWS-Fli inh 7 and PGC1a acetyl inh -3.
For COc1cccc(CN2CCC3(CC2)CN(C(=O)C2CC2)[C@H](CO)c2c3c3ccc(OC)cc3n2C)c1 the results were GSIS activator -2, CFTR F508del cor -3, EWS-Fli inh 33 and PGC1a acetyl inh 4.
For O=C(N1CCOCC1)[C@@]1(Cc2ccccc2)N=C(c2ccc(OCCCO)cc2)O[C@H]1c1ccccc1 the results were Env fusion inh 24[16.7 µM], PAX8 inh HTS 2, CFTR F508del cor -1 and EWS-Fli inh 13.
Screening N#Cc1sc2nc(C3CC3)cc(-c3ccccc3)c2c1N returned GSIS activator 49*, Env fusion inh -21, PAX8 inh HTS -15, EWS-Fli inh 1 and PGC1a acetyl inh -16.
Screening Cc1ccc(-n2cc(CNCCCn3cccn3)c(-c3cccc(C)c3)n2)cc1 returned GSIS activator -43, Env fusion inh 26, PAX8 inh HTS 4, CFTR F508del cor -4, EWS-Fli inh 24 and PGC1a acetyl inh -9.
For CCCCCc1cc(=O)oc2c(C(CCN3CCCC(C)C3)c3ccc4c(c3)OCO4)c(OC)cc(OC)c12 (configuration not stated) the results were GSIS activator 36, Env fusion inh 16, PAX8 inh HTS 1, CFTR F508del cor -1 and EWS-Fli inh 14.
Screening COc1ccc(CCNC(=O)c2cc3cccc(OC)c3oc2=O)cc1OC returned Env fusion inh 4, PAX8 inh HTS 12, EWS-Fli inh -20 and PGC1a acetyl inh 5.
Screening Cc1csc(NC(=O)C(C)Oc2ccc(Br)cc2)n1 (configuration not stated) returned GSIS activator -7, Env fusion inh -7, PAX8 inh HTS 106*, CFTR F508del cor 1, EWS-Fli inh -7 and PGC1a acetyl inh 0.
`O=C(c1ccccc1)c1ccccc1` gave EWS-Fli inh -8 and PGC1a acetyl inh 8.
Screening CCN(CC)c1ccc(NC(=O)CSc2nc3nc(C)cc(C)c3c(=O)[nH]2)cc1 returned GSIS activator 42*, Env fusion inh -15, CFTR F508del cor -2, EWS-Fli inh 4 and PGC1a acetyl inh -7.
